Common to all, as to experiment: NCI-60 one-dose screen, 48 h (100 = growth as untreated, 0 = no growth, -100 = all killed)
Holding throughout (conditions): 10 µM unless noted

Experiment [1] has as its system HCT-15 colon.
Experiment [2] concerns HT29 colon.
The test system of experiment [3] is SNB-75 CNS.
Experiment [4] concerns SNB-19 CNS.
The test system of experiment [5] is U251 CNS.
The test system of experiment [6] is PC-3 prostate.
Experiment [7] has as its system SK-MEL-5 melanoma.
Experiment [8] relates to UACC-62 melanoma.
In experiment [9] the test system is LOX IMVI melanoma.
The subject of experiment [10] is SK-MEL-28 melanoma.

Molecules are shown by their SMILES. This is part of a sample that, as a whole, favours compounds with a hit. Of some 83,000 tested, about 20% had one in any assay.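 Cell lines were cultured in 96-well plates, exposed to a single compound concentration, and assessed for percent growth 48 hours later.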 A number with no mark means an inactive call. Active and inactive are the calls of the source. Rule for the calls: active = growth percent below 10; inactive = the rest.

For the compound `O=c1ccn(C2OC(F)(CO)C(O)C2F)c(=O)[nH]1` (stereo not given), the growth in experiment [1] was 103%; in experiment [2], 94.5%; in [3] it was 95.9%; in experiment [4] it was 105%; in [5], 94.8%; in experiment [6], 93.1%. In addition, the growth in experiment [7] is 108%; in [8], 103%; in [9] it was 97.3%; in experiment [10] it was 109%.
Take `C=C(C)[C@@H]1CC[C@]2(C(=O)NCC(=O)O)CC[C@]3(C)[C@H](CC[C@@H]4[C@@]5(C)Cc6c([nH]c7ccccc67)C(C)(C)[C@@H]5CC[C@]43C)[C@@H]12`: the growth in experiment [1] was 77.5%; in experiment [2], 88.2%; in [3], 64.2%; in experiment [4], 71.2%; in [5], 61.8%; in experiment [6], 72.6%. The growth in experiment [7] is 103%; in experiment [8], 79.7%; in experiment [9], 99.1%; in experiment [10] it was 92.7%.
In the case of `Cc1nc2ccccc2c(/C=C/c2ccc(Cl)cc2)c1C(=O)/C=C/c1ccc(Cl)cc1`, the growth is -31.3% (active) in [1]; 3.75% (active) in experiment [2]; 81.5% in experiment [3]; -48.2% (active) in experiment [4]; -71.6% (active) in experiment [5]; -18% (active) in [6]. Also, the growth in experiment [7] is -71.7% (active); in experiment [8], -42.9% (active); in experiment [9] it was -93.8% (active); in [10], -66.6% (active).
For the compound `Cc1[nH]c(-c2nc3ccccc3[nH]2)c(C)c1C(=O)NNc1ccc(Cl)cc1`, the growth in experiment [1] was 94.1%; in [2] it was 104%; in experiment [3] it was 87.1%; in experiment [4], 87.1%; in experiment [5], 103%; in experiment [6], 85.6%. Moreover, the growth in experiment [7] was 98.2%; in experiment [8], 90.2%; in experiment [9], 93.6%; in experiment [10] it was 99.6%.
As to `CCN(CC)CCOC(=O)Nc1ccccc1Cl`, the growth in experiment [1] was 102%; in [2], 80.4%; in experiment [3], 108%; in experiment [4], 99.4%; in experiment [5], 99.3%; in experiment [6], 71.7%. Moreover, the growth in experiment [7] is 105%; in [8], 99.2%; in experiment [9], 101%; in experiment [10], 108%.
Consider `CN(C)c1cnccn1`, for which the growth in [1] was 87.6%; in experiment [2], 104%; in experiment [3] it was 96.6%; in experiment [4], 101%; in [5] it was 78.4%; in experiment [6] it was 88.6%. Also, the growth in experiment [7] is 96.1%; in [8], 98.6%; in experiment [9], 84.3%; in [10], 103%.
For `COc1cc2oc(-c3cccc(C(=O)Nc4ccc(C#N)cc4)c3)cc(=O)c2c(O)c1OC`, the growth in experiment [1] is 75%; in [2] it was 53.9%; in [3] it was 83.9%; in [4] it was 44%; in experiment [5], 61.3%; in experiment [6], 7.86% (active). In addition, the growth in [7] was 70.3%; in experiment [8] it was 41.5%; in experiment [9], 55.7%; in experiment [10], 32.8%.
For the compound `N#Cc1c(N)n2c(nc1=Nc1ccc([N+](=O)[O-])cc1)sc1cc(Cl)ccc12`, the growth in [1] was 95.9%; in [2], 99.2%; in experiment [3] it was 60.9%; in experiment [4] it was 95.7%; in [5] it was 85.8%; in [6], 81.8%. Further, the growth in experiment [7] was 73%; in [8] it was 53.1%; in [9], 79.4%; in experiment [10] it was 106%.
On to `CCCN1CCN(c2ccc3nc(-c4ccc5nc(-c6ccc(OCC)c(OCC)c6)[nH]c5c4)[nH]c3c2)CC1`, for which the growth in [1] is 5.97% (active); in [2], -31.3% (active); in experiment [3], -77.9% (active); in experiment [4], -39.7% (active); in experiment [5], -71.9% (active); in experiment [6], -40.6% (active). The growth in experiment [7] was -93.9% (active); in experiment [8], -85% (active); in [9] it was -84.3% (active); in [10] it was -86.6% (active).
In the case of `Clc1ccc(-c2cn(-c3ccccc3)c(-c3ccccc3)n2)cc1`, the growth was 79.4% in [1]; 85.3% in experiment [2]; 87.7% in experiment [3]; 79.1% in [4]; 78.2% in experiment [5]; 59.4% in experiment [6]. The growth in experiment [7] was 85.9%; in [8], 92.2%; in [9] it was 95.8%; in [10], 93.8%.
In the case of `Nc1ccn(C2OC(F)(CO)C(O)C2F)c(=O)n1` (stereo not given), the growth is 63.1% in experiment [1]; 48.3% in experiment [2]; 68.3% in [3]; 36.8% in experiment [4]; 29.8% in experiment [5]; 50.1% in [6]. For the same compound, the growth in [7] is 47.4%; in experiment [8], 49.3%; in experiment [9] it was 73.1%; in [10], 74.3%.
As for `C=C(C=O)C1CCC2(C(=O)O)CCC3(C)C(CCC4C5(C)CCC(O)C(C)(C)C5CCC43C)C12` (stereo not given), the growth in experiment [1] is -15.1% (active); in experiment [2] it was 3.49% (active); in experiment [3], 47.1%; in experiment [4], 66.3%; in experiment [5] it was 6.78% (active); in [6], 20.4%. Further, the growth in [7] is -96.9% (active); in [8], -84.2% (active); in [9], -74.1% (active); in [10], -30.8% (active).
Consider `COc1cc(/C=C2\C=C(c3ccccc3)N(CCc3ccccc3)C2=O)cc(OC)c1OC`, for which the growth is 94.1% in experiment [1]; 74.8% in experiment [2]; -6.74% (active) in experiment [3]; 65.4% in experiment [4]; 52.5% in [5]; 76.2% in experiment [6]. Also, the growth in experiment [7] was 57.7%; in [8] it was 56.1%; in experiment [9], 58.2%; in experiment [10], 84.1%.
On to `O=C1NC(=S)S/C1=C\N1N=C(c2ccc(Cl)cc2)CC1c1ccc(F)cc1` (stereo not given), for which the growth is 78.5% in [1]; 85.5% in experiment [2]; 76.1% in experiment [3]; 81.7% in experiment [4]; 68.7% in experiment [5]; 81.6% in experiment [6]. In addition, the growth in experiment [7] was 77.8%; in experiment [8], 73.6%; in experiment [9], 80.6%; in [10] it was 103%.
As for `COC(=O)CNC(=O)C(=O)c1c(O)c(O)c(C(C)C)c2cc(C)c(-c3c(C)cc4c(C(C)C)c(O)c(O)c(C(=O)C(=O)NCC(=O)OC)c4c3O)c(O)c12`, the growth in [1] is 18.3%; in experiment [2], 6.08% (active); in experiment [3], 57.5%; in experiment [4], 18.5%; in experiment [5] it was 4.8% (active); in [6], 18.7%. Also, the growth in [7] was 50.1%; in experiment [8], 48.5%; in experiment [9], 21.2%; in experiment [10] it was 44.7%.
On to `CSc1nc(N)c(CNC(C)c2ccccc2)c(=O)n1C` (stereo not given), for which the growth in experiment [1] is 104%; in experiment [2], 105%; in [3], 93.4%; in experiment [4] it was 98.9%; in experiment [5] it was 95%; in experiment [6] it was 101%. The growth in experiment [7] was 113%; in [8] it was 98.8%; in [9], 92.3%; in experiment [10], 109%.
Take `COc1cc2c(cc1OC)-c1ccc3cc4c(cc3c1N(CCCN(C)C)C2)OCO4`: the growth is 52% in experiment [1]; 11.5% in experiment [2]; 44.1% in experiment [3]; 25.3% in experiment [4]; 18.2% in experiment [5]; 23% in [6]. The growth in experiment [7] is 43.9%; in experiment [8], 44%; in [9], 19.5%; in experiment [10] it was 58.8%.
Take `COC(=O)/C(=C\c1ccc(OC)cc1)C(=O)N1c2ccccc2Sc2ccccc21`: the growth in [1] was 24%; in experiment [2] it was 15.3%; in experiment [3], 2.37% (active); in [4], 66.9%; in experiment [5], 50.3%; in [6], 53%. Also, the growth in [7] was 41.5%; in experiment [8], 19.5%; in experiment [9], 50.6%; in [10], 50.9%.
In the case of `Cc1cc(-c2ccc(N(C)C)cc2)c2sc(=O)[nH]c2n1`, the growth is 29.4% in experiment [1]; 70% in [2]; 53.2% in experiment [3]; 55.7% in [4]; 50.2% in experiment [5]; 80.8% in experiment [6]. Besides, the growth in experiment [7] was 33.3%; in experiment [8], 42.5%; in experiment [9] it was 51.6%; in [10], 69%.
Consider `O=C1CSC(c2ccccc2)N1c1ccccc1` (stereo not given), for which the growth in experiment [1] was 98.9%; in [2] it was 116%; in experiment [3], 99.5%; in experiment [4], 99.1%; in experiment [5], 102%; in experiment [6] it was 91.4%. Moreover, the growth was 98.1% in experiment [7], 103% in experiment [8], 97.7% in experiment [9] and 106% in experiment [10].
In the case of `N=C(N)c1ccc(-c2ccc(-c3ccc(Cl)c(Cl)c3)o2)nc1`, the growth in [1] is 17.2%; in experiment [2], -39.8% (active); in experiment [3] it was 97.8%; in [4], 6.96% (active); in [5], -57.1% (active); in experiment [6], 64.5%. Also, the growth in experiment [7] is 92.4%; in experiment [8] it was 103%; in experiment [9], -74.7% (active); in [10], 99.6%.

Values taken from PubChem BioAssay (NCI).
